We go through 15 compounds from PubChem BioAssay AID2472 (National Center for Advancing Translational Sciences (NCATS), 2010).

“And” between values parts separate entries of the source, which are not always exact repeats. Equal entries are not always repeated. Hit rate of the full screen: of about 290,000 compounds, about 2,000 (0.69%) were called active. No stated cut-off is given here; in the data, active means activity change below about -30%; inactive means the rest, inconclusive results apart. The sample as a whole holds a higher share of actives than the screen did. Where a structure was tested more than once in an assay, its records may differ in their call.
On the % scale 0 is the no-effect control and ±100 the full control effect.

A short description of the experiment: qHTS Assay for Inhibitors of Fructose-1,6-bisphosphate Aldolase from Giardia Lamblia: Coupling assay counterscreen. The following applies: coupling enzyme system counterscreen, AmpLite Red fluorescence; at 58.2 µM (top of the series). The source says: MLPCN Grant: MH085699-01 Assay Provider: Osnat Herzberg, University of Maryland NCGC Assay Overview: The objective of this project is to obtain compounds that inhibit Giardia lamblia growth. G. lamblia is a human pathogen which afflicts impoverished nations; it is the most common cause of outbreaks of diarrhea in the United States. During the course of our study of potential drug targets in Giardia, we have identified the Class II (Zn2+ functions in electrophilic catalysis) fructose-1,6-bisphosphate aldolase (FBPA) as an excellent candidate for drug targeting. FBPA is a key glycolytic pathway enzyme, essential for G. lamblia survival. The human FBPA belongs to the Class I aldolases, which have a different substrate binding site structure and a radically different catalytic mechanism (employing a lysine-Schiff base intermediate). Therefore, affinity-based or mechanism-based inhibitors of the Giardia FBPA are expected not to interfere with the catalytic function of the human FBPA. A glyceraldehyde-3-phosphate dehydrogenase/triose phosphate isomerase/NAD/arsenate coupled assay was adapted to the 1536-well HTP format for use in the primary screen. This was done by coupling it to a diaphorase/resazurin/resorufin reaction that can be monitored by fluorescence (excitation, 544 nm; emission, 590 nm). Compounds identified in this screen will be further evaluated by coupling the […]/triose phosphate isomerase/NADH assay to a phenazine methosulfate/tetranitroblue tetrazolium color reaction. False positives due to the dehydrogenases and diaphorase inhibition will be eliminated, and selectivity assay will triage inhibitors of mammalian triose phosphate isomerase and the Class I FBPA. G. lamblia FBPA inhibitors identified by the in vitro analyses will be examined for growth inhibition of Giardia trophozoites, and for cytotoxicity in human cells. This assay specifically addresses whether activity observed in the primary screen (AID 2451) is related to inhibition of the coupling assay used, as opposed to inhibition of aldolase. Actives in this assay are considered inconclusive for activity against aldolase.
NCGC Assay Protocol: Step,Parameter,Value,Description 1,Coupling enzyme reagent,2 uL,glyceraldehyde-3-phosphate 2,Compound,23 nL,3.68 nM-57.5 uM final concentration 3,Time,10 min,RT Incubation 4,Substrate/detection Reagent,2 uL,Substrate + enzyme coupling system + AmpLite Red kit 5,Time,20 min,RT Incubation 6,Detector,525 nm/598 nm (Fluorescence),ViewLux Fluorescence Read (Read 1) Notes: 1,Medium-binding black solid-bottom Kalypsys plates. FRD or Kalypsys dispenser. 2,Compound Library (10 mM ,1:5 dilution). Pin-transferred for a [final] range of 3.68 nM-57.5 uM. 3,RT incubation 4,FRD or Kalypsys dispenser, 2 uL of reaction mixture. Bottle kept at 4C and covered in foil to protect from light. 5,RT incubation 6,ViewLux Protocol 1194; Excitation filter wheel A (525/20 Pol; BODIPY TMR FP), Emission filter wheel B (598/25 S; BODIPY TMR FP S). Keywords: Fructose-bisphosphate aldolase, FBPA , Giardia lamblia , Giardia, HTS, Inhibitors
On the technique in general: Quantitative high-throughput screening tests each substance at several concentrations.
Consider `NCCc1c[nH]c2ccc(O)cc12`, for which the activity change, negative = inhibition is -9.84% (inactive) and -40.6% (active).

Consider `CCOC(=O)c1c(N)n(Cc2ccccc2)c2nc3ccccc3nc12`, for which the activity change, negative = inhibition was -2.59% (inactive).

For `COc1cc(Cn2c(N)c(C(=O)NCc3ccco3)c3nc4ccccc4nc32)cc(OC)c1OC`, the activity change, negative = inhibition was -52% (active).

Regarding `Nc1ccc(-c2ccc(N)c(N)c2)cc1N`, the activity change, negative = inhibition is 3.84% (inactive).

As for `C/C(CCc1c[nH]c2ccccc12)=N\O`, the activity change, negative = inhibition is -2.5% (inactive).

With `CCOC(=O)C(O)(c1ccc(NC(=O)c2ccco2)c(OC)c1)C(F)(F)F` (stereo not given), the activity change, negative = inhibition is -4.29% (inactive).

In the case of `Cc1cccc2c(CCN)c[nH]c12`, the activity change, negative = inhibition was -2.64% (inactive).

Regarding `CO[C@H]1[C@@H](O)[C@@H](C)O[C@H](O[C@H]2[C@H](Oc3cccc4c(O)c5c(=O)oc6ccc(C)c7c(=O)oc(c34)c5c67)O[C@H](C)[C@H](O)[C@@H]2O)[C@@H]1O`, the activity change, negative = inhibition was -47.8% (active).

Turning to `CCCCCCCCCCCCN=C(N)N`, the activity change, negative = inhibition is -0.411% (inactive).

In the case of `C[C@]12O[C@H](C[C@@]1(O)C(=O)O)n1c3ccccc3c3c4c(c5c6ccccc6n2c5c31)CNC4=O`, the activity change, negative = inhibition was 0.208% (inactive).

With `C[C@@H]1C[C@H]2CC[C@H](O2)[C@H](C)C(=O)O[C@@H](C)C[C@@H]2CC[C@@H](O2)[C@@H](C)C(=O)O[C@H](C)C[C@H]2CC[C@H](O2)[C@H](C)C(=O)O[C@@H](C)C[C@@H]2CC[C@@H](O2)[C@@H](C)C(=O)O1`, the activity change, negative = inhibition is -0.707% (inactive).

For `C[C@H]1C/C=C/[C@@H]2[C@@H]3O[C@]3(C)[C@@H](C)[C@H]3[C@H](Cc4ccccc4)NC(=O)[C@]32OC(=O)O/C=C/[C@](C)(O)C1=O`, the activity change, negative = inhibition is 1.28% (inactive).

Regarding `CC(=O)[O][Sn]([c]1ccccc1)([c]1ccccc1)[c]1ccccc1`, the activity change, negative = inhibition is -1.83% (inactive).

On to `N#Cc1cc(Br)c(O)c(Br)c1`, for which the activity change, negative = inhibition is 2.57% (inactive).

For `CN(C)C[C@H]1CCCC[C@]1(O)c1cccc(O)c1`, the activity change, negative = inhibition is 0.267% (inactive).
